USP28 inh: inhibitors of human USP28 deubiquitinase; Ubiquitin carboxyl-terminal hydrolase 28 (Homo sapiens), Q96RU2; purified USP28, Ub-rhodamine cleavage fluorescence, 30 min; inhibition, % at 25 µM; 3% of 47,000 active
USP17 inh: inhibitors of human USP17 deubiquitinase; inhibition, % at 50 µM; purified USP17, Ub-rhodamine cleavage fluorescence, 3 h; 6.5% of 47,000 active
USP30 inh: inhibitors of human USP30 deubiquitinase. Ubiquitin carboxyl-terminal hydrolase 30 (Homo sapiens), Q70CQ3. AID 1645860, 2021. inhibition, % at 25 µM. purified USP30, Ub-rhodamine cleavage fluorescence. 5.3% of 47,000 active
Target sequence (Q70CQ3 whole entry, looked up): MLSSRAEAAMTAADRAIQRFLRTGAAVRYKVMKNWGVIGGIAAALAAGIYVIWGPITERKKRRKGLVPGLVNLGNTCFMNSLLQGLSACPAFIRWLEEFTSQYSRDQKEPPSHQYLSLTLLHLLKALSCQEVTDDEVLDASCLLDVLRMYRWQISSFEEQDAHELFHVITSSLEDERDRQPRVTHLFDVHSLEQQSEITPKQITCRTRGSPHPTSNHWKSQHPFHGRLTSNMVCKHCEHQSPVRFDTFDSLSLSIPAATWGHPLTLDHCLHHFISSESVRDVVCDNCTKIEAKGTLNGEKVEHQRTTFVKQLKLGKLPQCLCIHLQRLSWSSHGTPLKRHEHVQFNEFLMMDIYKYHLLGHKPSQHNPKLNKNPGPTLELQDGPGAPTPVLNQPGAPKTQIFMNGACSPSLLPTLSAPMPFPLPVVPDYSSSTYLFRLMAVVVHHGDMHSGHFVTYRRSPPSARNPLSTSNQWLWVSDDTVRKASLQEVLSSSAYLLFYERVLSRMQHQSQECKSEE
USP8 inh: inhibitors of human USP8 deubiquitinase | 4.2% of 47,000 active | AID 1645853, 2021 | Ubiquitin carboxyl-terminal hydrolase 8 (Homo sapiens), P40818 | purified USP8, Ub-rhodamine cleavage fluorescence, 30 min | inhibition, % at 20 µM
Numbers stand for hits; i = inactive; nt = not tested or not shown. Shown are actives, neighbours in structure and some others; about 13% of the full set was active somewhere. No stated cut-off is given here; in the data, active means inhibition above about 30%; inactive means the rest.

SMILES	USP28 inh	USP17 inh	USP30 inh	USP8 inh
O=C(O)c1ccc(NS(=O)(=O)c2ccc3c(c2)OCCCO3)cc1	i	i	i	i
O=C(CNC(=O)c1ccc2nc(-n3cccc3)sc2c1)NCc1ccco1	i	i	i	76
COc1ccc(CNC(=O)CNc2cc(C)nc3nc(-c4cccnc4)nn23)cc1	i	i	30.8	i
COc1ccc(C)cc1CCNC(=O)c1cc(C2CC2)nc2c1cnn2C(C)C	i	i	i	i
Cn1ccsc1=NC(=O)Cn1cnc2ccccc2c1=O	i	i	i	i
NCCn1nc(C2CCN(C(=O)Cc3ccc(F)cc3)C2)c2cccnc21 (configuration not stated)	i	i	i	i
CCc1ccc(NC(=O)CCc2nc3cccnc3n2Cc2ccccc2)cc1	57	71	79	35
O=C(COC(=O)c1ccc(NS(=O)(=O)c2ccc(F)c(F)c2)cc1)Nc1ccc(OCc2ccccc2)cc1	i	i	i	i
O=C(c1ccc2c(c1)OCO2)[C@@H]1[C@H](C(=O)OC(c2ccccc2)c2ccccc2)N2c3ccccc3C=CC2[C@@]12C(=O)Nc1ccccc12 (some centres not stated)	i	i	i	i
O=[N+]([O-])c1ccc(-c2nc3ccccn3c2Br)cc1	i	39	44	i
COc1cccc(C2NC(=O)c3c(sc4c3CCN(C(C)C)C4)N2)c1O (configuration not stated)	i	i	i	i
O=C(Cn1c(=O)n(CCC(=O)N2CCc3ccccc3C2)c(=O)c2ccccc21)NCc1ccccc1Cl	49.1	76.7	52.7	90.2
COc1ccc(S(=O)(=O)N2CCN(C(=O)c3cnc4ccccc4n3)CC2)cc1OC	i	i	i	61
Cc1cccc(-c2ccc(CC3CN(C(=O)C4CCC4)CCNC3=O)cc2)c1 (configuration not stated)	i	i	i	i
c1nc(NCCN2CCOCC2)c2sc3nc(N4CCOCC4)c4c(c3c2n1)CCC4	i	i	i	i
Cc1nc(-c2cccc(NC(=O)c3ccc(C#N)cc3)c2)no1	nt	i	nt	i
CN(Cc1ccccc1F)C(=O)c1ccc(-c2ccccc2F)o1	i	nt	i	i
Cc1c(NC(=O)N2CCCC2c2ccco2)cccc1[N+](=O)[O-] (configuration not stated)	i	i	i	i
COc1ccc(NC(=O)C2CCCN(S(=O)(=O)N3CCC(C)CC3)C2)c(OC)c1 (configuration not stated)	i	i	i	44
NCCn1nc(C2CCN(C(=O)Cc3cccc(F)c3)C2)c2cccnc21 (configuration not stated)	i	36.6	i	i
CCOc1nc2cccnc2n(C(C)C(=O)N(C)c2cccc(C)c2)c1=O (configuration not stated)	i	i	i	i
O=C(c1cc(C2CC2)[nH]n1)N1CCC(Cc2ccccc2)CC1	i	i	32	i
O=C(Nc1ccc2c(c1)OCO2)c1cc(-c2ccco2)on1	30	44	i	i
O=C(c1nnn(-c2ccccc2Cl)c1-c1cccnc1)N1CCCC1	i	i	i	i
CC(=O)Nc1cccc(NC(=O)Cn2ccc3cc(Br)ccc32)c1	62	61	54	i
SMILES	USP28 inh	USP17 inh	USP30 inh	USP8 inh
O=C(Cn1cnc2ccccc2c1=O)c1c[nH]c2ccccc12	32	47	44	i
Cc1cccc(NC(=O)CCCc2nnc3c(=O)n(-c4cccc(F)c4)ccn23)c1	i	i	i	61.2
Cc1ccc(CNC(=O)c2cc(OCc3ccccc3)nc3ccccc23)cc1	i	i	i	i
CCOC(=O)C(C)Sc1nc(=O)n2cccc(C)c2n1 (configuration not stated)	i	i	30	i
Cc1c(C)n(CCN(C)C)c2ncn3nc(-c4ccccc4O)nc3c12	i	i	i	i
Cc1ccc(-c2c[n+](CC(=O)N(c3ccccc3)C(C)C)c3n2CCC3)cc1	i	i	i	i
COC(=O)c1cc2occc2n1CC(=O)Nc1cccc(Cl)c1C	i	i	i	i
Cc1cc(C(=O)Nc2scc(-c3ccc(Cl)cc3Cl)c2C(N)=O)no1	nt	i	nt	i
CCN(CC)c1ccc(C(=O)Oc2ccc3oc4ccccc4c3c2)cc1	i	i	i	i
CCCCNc1nc2c(-c3ccccc3)nnn2c2ccccc12	i	68	i	i
CCOC(=O)c1csc(-c2cn(C(C)C)c(=O)n(Cc3ccccc3)c2=O)n1	i	i	i	i
COc1ccc(N2CCN(Cc3cc(=O)oc4cc(OC)ccc34)CC2)cc1	i	i	i	i
Cc1nn(-c2nc3ccccc3o2)c2c1C(c1cccc(F)c1F)CC(=O)N2 (configuration not stated)	i	i	32	i
Cc1ccc(COc2cc(C(=O)NCc3ccccc3C)c3ccccc3n2)cc1	i	i	43.0	i
C1CCC(NC2=NCCNC23CCOCC3)CC1	i	i	i	i
CCC(=O)N1c2ncnn2C(c2ccc(Cl)cc2)CC1c1ccccc1 (configuration not stated)	i	i	i	i
NS(=O)(=O)c1ccc(NC(=O)C2Cc3ccccc3C(=O)O2)cc1 (configuration not stated)	i	i	i	35.9
COc1ccccc1Nc1ncc(C(=O)NCc2ccc(F)cc2)c2ccccc12	i	35	i	71
COC1=CC(=O)c2c(O)c3c(c(C)c2C1=O)C[C@@]1(O)[C@H](O[C@H]2CC[C@H](O[C@H]4C[C@@](C)(O)[C@H](OC(=O)c5c(C)ccc(C)c5O)[C@H](C)O4)[C@@H](C)O2)C(=O)C(C(C)=O)=C(O)[C@@]1(O)C3=O	62.7	i	i	i
COc1ccc(/C=C/c2nc(-c3cccc(OCC(=O)NC(C)C)c3)no2)cc1OC	i	i	i	i
COc1ccc(CCNC(=O)COc2cc(C)c3ccc(OC)cc3n2)cc1	i	46	i	i
Nc1ccc(Cn2cnc(-c3nc(-c4cccc(F)c4)no3)c2)cc1	i	i	i	i
COc1ccc(Cn2c3c(c(=O)[nH]c2=O)CN(C2CCCCC2)CN3)cc1	i	43	47	i
O=C(Nc1ccc(NC(=O)C(c2ccccc2)c2ccccc2)cc1)c1cccs1	i	i	i	i
CCN[C@H]1C[C@@H](c2ccccc2)OC2(CCN(Cc3cn(C)nc3C)CC2)C1	i	31	i	i
SMILES	USP28 inh	USP17 inh	USP30 inh	USP8 inh
CC(C)C(=O)Nc1nc2ccc(CCC(=O)NCc3ccc4c(c3)OCO4)cc2s1	i	i	38	i
O=c1cc(-c2ccc(O)c(O)c2)oc2cc(O)cc(O)c12	99	99	101	31
COc1ccc(-n2ccn3c(CCC(=O)NCc4ccc(F)cc4)nnc3c2=O)cc1	i	69.1	i	i
Cc1nc(N2CCC(C)CC2)c2c(C)c(C(=O)NCc3ccc(F)cc3)sc2n1	i	i	i	i
Cc1ccc(-c2nc(Cn3cnc4sc(C)c(C)c4c3=O)cs2)cc1	i	nt	i	i
COc1ccccc1OCCNC(=O)c1cc(C2CC2)nc2c1cnn2C(C)C	61	i	i	i
O=C1C(N2CCCN(S(=O)(=O)c3cccnc3)CC2)CCN1CC1CC1 (configuration not stated)	i	i	i	i
O=C(N[C@@H]1CC[C@@H](Oc2cccnc2)[C@H](O)[C@H]1N1CCCCC1)c1ccccc1	i	i	i	i
Cc1cc2nc(NC(=O)NC3CCCCC3)sc2cc1C	i	i	36	i
O=C(Nc1ccccc1)C(C(=O)Nc1ccccc1)c1ccccc1	i	i	31	i
CCc1cccc(NC(=O)c2ccc(SCCN3CCOCC3)nc2)c1	i	i	i	i
CCn1c(CN2CCN(Cc3ccccc3)CC2)nc2ccccc21	i	i	i	i
Cc1ccc(CSc2nc3ccccc3c(=O)[nH]2)cc1	i	i	i	i

Screening results: PubChem BioAssay, Buhrlage Lab, Dana-Farber Cancer Institute and Novartis Institutes for BioMedical Research (Cambridge, Mass)
